# Sampled rows, rich in hits. Any-hit rate of the full collection: about 2.2%.
# m5-HT2A agonist – activates the mouse 5-HT2A serotonin receptor; P35363; CHO-K1 mHTR2A beta-arrestin complementation, luminescence; percent of 30 µM serotonin response; activation, % at 7.6 µM; 0.66% of 360,000 active; AID 624169;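 active means activation above a run cutoff, the mean activation of all tested compounds plus 3 SD, cut at about 14% in these data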;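 further: 0% = plate median of compound wells and 100% = 30 µM serotonin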
# MEX-5 binding – C. elegans MEX-5 TCR-2 RNA binding activity; Q9XUB2; MEX-5/FITC-TCR2 RNA binding, fluorescence polarization; active compounds read low; activity score (negative = inhibition of binding), % at 10 µM; 0.38% of 300,000 active; AID 1832;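 active means inhibition past about -25% in most replicates, and total fluorescence under double the plate's negative control median, limit read from the data; inconclusive means replicates evenly split on the limit, or fluorescence at least double controls; inactive means too little inhibition in most replicates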;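 further: 0% = DMSO and -100% = 5 µM competing unlabeled TCR2 RNA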
# Target sequence (Q9XUB2 whole entry, looked up): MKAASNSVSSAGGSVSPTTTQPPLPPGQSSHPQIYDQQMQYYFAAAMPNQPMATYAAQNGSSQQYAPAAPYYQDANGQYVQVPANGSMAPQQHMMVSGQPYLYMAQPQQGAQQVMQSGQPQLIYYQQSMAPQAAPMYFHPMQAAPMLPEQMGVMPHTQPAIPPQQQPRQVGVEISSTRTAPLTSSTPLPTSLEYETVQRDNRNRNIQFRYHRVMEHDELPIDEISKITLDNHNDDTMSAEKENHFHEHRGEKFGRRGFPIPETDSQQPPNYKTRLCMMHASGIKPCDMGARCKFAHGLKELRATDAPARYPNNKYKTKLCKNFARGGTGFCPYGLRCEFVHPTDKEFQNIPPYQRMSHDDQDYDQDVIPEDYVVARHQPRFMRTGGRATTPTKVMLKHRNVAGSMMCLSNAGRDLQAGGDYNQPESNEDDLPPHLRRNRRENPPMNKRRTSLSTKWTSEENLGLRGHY
# V-ATPase pHluor – regulators of yeast V-ATPase proton transport. AID 504577. response, % at 10 µM. S. cerevisiae, pHLuorin cytosolic pH fluorescence. 0.37% of 350,000 active; in the data active means response mostly above about 7.3%, no sharp cut-off; inactive means mostly below about 5.4%; further: actives read high
# JMJD2C inh – inhibitors of human GASC-1 (JMJD2C) demethylase; Q9H3R0; GST-JMJD2C(1-420) H3K9me3 demethylation, DELFIA europium; inhibition, % at 2.35 µM; 0.069% of 330,000 active; AID 2099;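 active means more than half of a compound's replicate wells show inhibition beyond 50%, single wells judged on their own value; inconclusive means some, but no more than half, of replicates pass 50% inhibition; inactive means no replicate passes 50% inhibition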;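 further: signal counts dimethyl H3K9 product captured on neutravidin plate; 0% = median of DMSO wells and 100% = 0.3 times that DMSO median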
# VLA-4 inh – inhibition in a human VLA-4 binding assay; VLA-4 expressing cells, ligand binding flow cytometry; inhibition, % (about 7 µM as worked out from the volumes in the protocol); 0.2% of 330,000 active; AID 2557; in the data active means inhibition above about 50%
# Granule exo inh – blocks lytic granule exocytosis | AID 651702 | inhibition, % at 10 µM | 0.66% of 360,000 active | TALL-104 LAMP-1 surface exposure, flow cytometry; cells stimulated with thapsigargin and PMA;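 active means inhibition above about 55%, limit read from the data; inconclusive means no clear call, values can overlap the other calls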
# * marks the source's active call; other numbers are inactive results; i = inactive; ? = inconclusive; / = no result shown.
SMILES,m5-HT2A agonist,MEX-5 binding,V-ATPase pHluor,JMJD2C inh,VLA-4 inh,Granule exo inh
CN1CC=C2C(C#N)=C(N)C(C#N)(C#N)[C@H](c3ccoc3)[C@H]2C1,3,-66*,1,5,-18,-2
Cc1sc(NC(=O)c2cccc(N3C(=O)CCC3=O)c2)nc1-c1ccccc1,-6,-1,3,-25,-3,-3
COc1ccc(C=O)cc1CSc1ncccc1C(=O)O,1,2,-6,4,7,4
CCN1CCN(CC(=O)Nc2ccc3c(c2)OCCO3)C(=O)C1=O,4,2,3,-5,-11,0
Cc1ccc(N/C=C/C(=O)c2sc(-c3ccccc3)nc2C)cc1,4,-38*,-4,-3,34,3
O=C(OCc1ccc(Br)cc1)c1ccncc1,-3,2,-1,3,0,-8
O=[N+]([O-])c1cc(CN2CCN(c3ccccc3)CC2)c(O)c2ncccc12,-4,-5,6.6*,-21,3,3
O=C(Nc1cccc(S(=O)(=O)Nc2ccc(Cl)cc2)c1)c1ccccn1,-9,/,2,1,4,4
CCN(CC)CCCNC(=O)CCC(=O)NNc1nc2ccccc2c2nc(C)nn12,6,-54*,3,3,-1,-3
O=C(O)c1ccccc1NS(=O)(=O)c1cccc(C(F)(F)F)c1,3,0,18*,-21,-6,0
Brc1ccc2c(c1)OCCOCCOc1cc(Br)ccc1OCCOCCOCCO2,0,-2,-1,-5,13,60*
CCCCN(Cc1cc2cc(OC)ccc2[nH]c1=O)C(=O)c1ccccn1,-4,2,-4,-4,4,0
COc1ccc(-c2cccc(NC(=O)COc3ccc(Cl)cc3)c2)nn1,-3,-2,-1,-5,4,0
C[C@@H](c1ccccc1)N1C[C@@H](COCc2ccccc2)Oc2cc(N3CC[C@H](O)C3)ccc2S1(=O)=O,13,/,/,/,/,-8
Cn1c(NNC(=O)c2ccc(C(C)(C)C)cc2)cc(=O)n(C)c1=O,1,0,-2,-47,4,1
CCOC(=O)C1CCN(C(=O)CCC(=O)NNc2nc3ccccc3c3nc(C)nn23)CC1,8,-48*,1,4,i,-1
C=C(C(=O)Oc1ccccc1C(C)(C)C)c1ccccc1,/,/,/,4,55*,/
Cc1ccc(NC(=O)COc2ccc(/C=C3/SC(=Nc4ccccc4)N(Cc4cccnc4)C3=O)cc2)cc1,1,-60*,-1,4,-24,0
O=C(NCC1CCCCC1)c1ccc(F)c(S(=O)(=O)N2CCOCC2)c1,3,/,-3,-1,-8,-1
CCN1CCN(c2ccc(S(=O)(=O)N3CCCCC3)cc2NC(=O)/C=C/c2cc(OC)ccc2OC)CC1,-1,4,1,1,1,60*
N#CC(C#N)=C1C=CC=CN1/C(=C\c1ccccc1)C(=O)c1cccs1,5,0,7,5,1,6
COc1cc(C2C(C#N)=C(N)Oc3n[nH]c(-c4cccnc4)c32)cc(Br)c1O (centres undefined),-1,-34*,-1,-31,-1,-3
N=c1c(S(=O)(=O)c2ccc(Cl)cc2)cc2c(=O)n3ccccc3nc2n1C1CCCCC1,-9,-46*,-1,0,6,1
Oc1ccc(N=Nc2n[nH]c(-c3ccccc3)n2)cc1,0,-37*,-4,4,6,1
O=C(CSc1nc(-c2ccc(Cl)cc2)cs1)Nc1cccc([N+](=O)[O-])c1,7,2,0,-1,3,65*
SMILES,m5-HT2A agonist,MEX-5 binding,V-ATPase pHluor,JMJD2C inh,VLA-4 inh,Granule exo inh
O=C(COC(=O)c1c(F)cccc1F)Nc1ccc(N2CCCCC2)cc1,-7,/,3,-1,8,7
O=S(=O)(c1ccc(OCC2CO2)cc1)c1ccc(OCC2CO2)cc1 (centres undefined),6,2,0,4,-4,-2
CCOc1ccc(S(=O)(=O)N2CCC(C(=O)N3CCCC3)CC2)cc1C,4,-1,1,2,1,14
Cc1cc(=O)[nH]c(NN=C2CCCCC2C)n1 (centres undefined),1,/,/,/,/,7
COc1ccc(-n2c(=O)[nH]cc(C(=O)Nc3ccc4c(c3)OCCO4)c2=O)cc1,-4,-4,0,2,7,-2
COC(=O)C(Nc1ccccc1Cl)(c1cc(C)c(O)c(C)c1)C(F)(F)F (centres undefined),-4,1,6,-34,-1,25
Cc1nc2nc(CCNS(=O)(=O)c3ccc(Cl)cc3)cn2nc1C,-1,-5,13*,-5,5,-4
COc1ccc2cc3cc(C(=O)NCCN4CCN(c5ccccc5F)CC4)oc3nc2c1,-3,0,-7,-5,13,1
CCOC(=O)c1csc(CCNC(=O)c2ccccc2)n1,0,/,-4,/,/,17
Cc1ccc(C(=O)NNC(=O)CSc2nnc(-c3ccccc3)n2Cc2ccccc2)cc1,-2,2,-3,1,13,-3
CC1(OC(=O)c2ccco2)C(=O)C=C2C=C(C3CC3)OC=C2C1=O (centres undefined),1,-34*,-2,6,-18,-8
COc1ccc(/C=C2\CCCC(C(=O)C(F)(F)F)=C2O)cc1OC,/,-34*,/,2,15,/
C=CCOC(=O)C1=C[C@H](C(C)(C)C)[C@@H](CCCO)[C@H](OCC)O1,-4,1,6,16,/,69*
CCOc1c(Cl)cc(CNCC(C)C)cc1Cl,7,0,20*,-22,1,-2
Nc1ncnc2c1ncn2[C@@H]1O[C@H](CNCC#Cc2ccccc2)[C@@H](O)[C@H]1O,-3,/,6,54*,-17,-1
COc1ccc(C(=O)Nc2ccc(-c3ccc(C)o3)cc2)cc1S(=O)(=O)N1CCOCC1,-4,-1,1,0,-1,72*
COc1cc(/C=C/c2nc(-c3ccccc3O)n[nH]2)cc(OC)c1OC,-2,-2,0,-6,3,98*
COc1ccc(C(=O)N2CCC2)cc1S(=O)(=O)NCc1ccc(Cl)cc1,-1,/,-4,2,3,16
COc1ccc2c(c1)c1nc3ccccc3nc1n2CCCN1C(=O)c2ccccc2C1=O,-2,-42*,0,8,22,-4
O=C(NCc1ccccn1)C1CC(c2ccccc2Cl)=NO1 (centres undefined),15*,1,0,-1,14,-8
CSCC(C)N1CCC(Oc2cccc(C(=O)NCc3ccccn3)c2)CC1 (centres undefined),-6,-29*,1,-16,0,8
CCN(CC)CCOC(=O)c1ccc(N/C=C(/C#N)c2nc(-c3ccc(OC)c(OC)c3)cs2)cc1,2,7,6,-17,0,64*
NS(=O)(=O)c1cc(C(=O)NCC2CCCCC2)ccc1Cl,-3,1,7,0,-17,-11

# Assay outcomes: PubChem BioAssay, several laboratories
